Source: PubChem BioAssay (National Center for Advancing Translational Sciences (NCATS))
Shown are actives, neighbours in structure and some others; about 1.8% of the full set was active somewhere.
Vif-A3G inh: inhibitors of Vif-APOBEC3G interaction | HeLa A3G-eYFP + Vif (tagged APOBEC3G with the HIV-1 protein that degrades it), YFP fluorescence, overnight | Potency, µM (highest dose often 46.1 µM), for the others: top-dose activity, negative = active, actives largely listed as inhibitors | Q9HC16 | actives 0.076% (n = 410,000); also: % is scaled to controls: 0 for no effect and ±100 for the full control effect; nearly all actives have a fitted effect of over 60% in size
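HeLa cells stably expressing Vif and C-terminally eYFP-tagged A3G, seeded overnight at 37 deg C, then exposed to compound by pintool overnight at 37 deg C. Rise in yellow fluorescence (Ex 488/Em 500-530, Acumen) marks blocked Vif-driven A3G degradation.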
VDR inhibitor: blocks the human vitamin D receptor; Potency, µM, for inactives: max response, negative = inhibition, actives largely listed as inhibitors; actives 0.93% (n = 400,000); VDR-SRC2-3 peptide fluorescence polarization, 2 h; AID 504847; also: % is scaled to controls: 0 for no effect and ±100 for the full control effect
Target sequence (P11473 whole entry, looked up): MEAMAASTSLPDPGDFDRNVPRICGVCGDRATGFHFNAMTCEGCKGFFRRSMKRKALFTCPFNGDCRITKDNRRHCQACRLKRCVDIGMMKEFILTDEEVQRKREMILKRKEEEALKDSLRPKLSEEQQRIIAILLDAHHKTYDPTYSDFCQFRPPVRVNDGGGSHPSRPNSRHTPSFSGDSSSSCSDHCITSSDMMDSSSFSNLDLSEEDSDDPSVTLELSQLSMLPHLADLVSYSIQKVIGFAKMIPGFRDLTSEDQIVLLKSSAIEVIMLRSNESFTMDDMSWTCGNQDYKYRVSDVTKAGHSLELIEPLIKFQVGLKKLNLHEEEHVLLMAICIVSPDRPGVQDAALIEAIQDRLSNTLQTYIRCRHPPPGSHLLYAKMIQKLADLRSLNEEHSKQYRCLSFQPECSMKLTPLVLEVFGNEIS
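The screen uses fluorescence polarization to detect compounds that interfere with recruitment of the SRC2-3 coactivator peptide to VDR; plates are read after 2 h at room temperature.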
Vif-APOBEC3F blk: Vif-A3F binding inhibition. Potency, µM (top dose mostly 46.1 µM), without a hit: top-dose activity, negative = active. actives 0.2% (n = 390,000). HeLa A3F-eYFP + Vif (tagged APOBEC3F with the HIV-1 protein that degrades it), YFP fluorescence increase; also: % of control where 0% means no effect; nearly all actives have a fitted effect of over 65% in size
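Fluorescence increase (Ex 488/Em 500-530) after overnight compound treatment at 37 deg C flags inhibition of Vif-driven A3F-eYFP loss in stable HeLa A3F-eYFP/Vif cells seeded overnight beforehand.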
TrxR1 substrate: is turned over as a substrate by rat TrxR1. Potency, µM (highest dose often 114 µM), for inactives: at the top dose activity change, negative = substrate turnover. O89049. purified TrxR1 substrate turnover, NADPH consumption readout. AID 588456. actives 0.01% (n = 390,000); also: % is scaled to controls: 0 for no effect and ±100 for the full control effect; nearly all actives have a fitted effect of over 50% in size
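Rat TrxR1, dispensed at 90 nM, was prereduced with 400 uM NADPH (final) for 5 min at ~22 deg C, then incubated with compound 15 min before 400 uM selenite. A first-read NADPH fluorescence drop versus no-compound background flagged substrates.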
rTrxR1 inhibitor: blocks rat thioredoxin reductase 1 | recombinant rTrxR1, NADPH fluorescence consumption, selenite substrate | Potency, µM (doses to about 114 µM), without a hit: at the top dose activity change, negative = inhibition, usual class: inhibitors | actives 1% (n = 390,000); also: % is scaled to controls: 0 for no effect and ±100 for the full control effect; nearly all actives have a fitted effect of over 65% in size
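Rat TrxR1 (90 nM in the dispensed reagent) was pre-reduced with 400 uM NADPH for 5 min at room temperature, then incubated with compound for 15 min. After 400 uM selenite was added, NADPH fluorescence (Ex 340/Em 450 nm) was followed for 8 min.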
An asterisk follows results filed as active; ? = inconclusive; . = no result shown; [ ] = dose if it differs, or a comment. Calls follow the shape of the dose curve; as a rule, active = well fitted curve in the direction sought with a large enough effect; inconclusive = small, poorly fitted or top-dose-only effect, or another doubt; inactive = no such curve, though single readings can be large; an effect the other way counts as inactive or inconclusive. Potency is read from the fitted curve at half-maximal effect.

SMILES	Vif-A3G inh	VDR inhibitor	Vif-APOBEC3F blk	TrxR1 substrate	rTrxR1 inhibitor
O=C(NCc1ccccc1)C1(CC2CC(c3ccccc3)=NO2)CCNCC1 (centres undefined)	-0.2%	-11.2%	-19.5%	4.3%	22.4µM*
CCN(CC)Cc1cc(O)c(CN(CC)CC)cc1O	3.4%	-2.5%	-3.9%	7.2%	10µM*
CCNC(=O)COC(=O)c1cc(-c2ccco2)nc2ccccc12	-5.6%	?	-2.9%	29.0%	11.2µM*
CCN1CCN(C(=O)C2COc3ccccc3O2)CC1 (centres undefined)	-5.3%	29.8%	-5.8%	-4.8%	?
CC(=O)NC1Sc2ccccc2N=C1c1ccccc1 (centres undefined)	-2.8%	79.4µM*	.	-2.6%[2.29 µM]	-17.2%
CC(=O)OC1CC(OC(C)=O)[C@]2(C)C(CC(O)[C@]3(C)C2CC[C@@]2(C)C(c4ccoc4)OC(=O)C4O[C@]432)C1(C)C (some centres undefined)	.	10.8%	.	.	.
CC(C)S(=O)(=O)c1oc(-c2ccc(F)cc2)nc1S(=O)(=O)c1ccccc1	?	?	-0.6%	11.1%	0.316µM*
CC(N=Cc1cc([N+](=O)[O-])ccc1O)c1ccccc1 (centres undefined)	-1.4%	-3.5%	0.3%	-6.0%	3.3%
Cc1cc(C)nc(SCc2cc(=O)c(OC(=O)c3ccc(S(=O)(=O)N4CCCC4)cc3)co2)n1	3.5%	?	6.3%	4.4%	15.8µM*
O=C(O)CCc1ccc(-c2ccc(Cl)cc2)o1	-0.5%	?	-17.5%	7.0%	17.8µM*
COC(=O)COc1c(/C=C\c2nc(O)c([N+](=O)[O-])c(=O)[nH]2)cccc1OC	-1.4%	-15.9%	6.9%	-11.8%	-10.5%
O=C(Cc1ccc(OCCC2CCCCC2)cc1)NO	1.3%	.	.	-10.6%	-14.1%
Cc1noc(C)c1CSc1nc2[nH]ncc2c(=O)n1-c1ccccc1	-30.9%	-6.9%	-16.4%	15.6%	32.0%
N#CC1=C(N)C(C#N)(C#N)C(c2ccncc2)C2CN(C(=O)OCc3ccccc3)CC=C12 (centres undefined)	?	?	-3.6%	7.4%	-34.6%
Fc1ccc(/C=C/c2nccc3ccccc23)cc1	2.3%	.	.	-20.5%	-30.6%
CSC1=NC(C)(C)C=C(/C=C/c2ccc(Cl)cc2Cl)N1	?	?	-6.5%	4.5%[57.1 µM]	?
CC(C)(C)c1nnc(NS(=O)(=O)c2ccc(F)cc2)s1	1.4%	79.4µM*	10.8%	6.1%	6.0%
Cc1cccc(C=CC(=O)c2ccccc2)c1	-21.5%	44.7µM*	1.9%	5.5%[57.1 µM]	0.4%[57.1 µM]
Cc1ccccc1S(=O)(=O)N1CCN(c2nc(-c3cccs3)nc3ccccc23)CC1	.	-7.6%	.	-1.4%	5.3%
CC(C)c1ccc(C2CC(=O)N3CN(Cc4ccco4)CSC3=C2C#N)cc1 (centres undefined)	2.4%	39.8µM*	0.2%	-4.5%	-34.7%
Cc1ccc(/C=C/C(=O)Nc2ncc(C)s2)o1	-5.1%	-26.7%	-16.4%	5.3%	39.8µM*
Oc1ccc2ccccc2c1CNc1ccc(Br)cc1	-2.1%	?	-7.5%	1.3%	28.2µM*
Cc1ccccc1NC1=C/C(=N\S(=O)(=O)c2ccc(C(=O)O)cc2)c2ccccc2C1=O	-6.8%	?	?	-6.1%[57.1 µM]	4.6%[57.1 µM]
Nc1ccc2c(c1)C=C/C2=C\c1ccccc1	0.2%	.	.	-11.6%	-22.8%
N#CC(c1ccc(Cl)cc1)c1c(Cl)cc(-n2ncc(=O)[nH]c2=O)cc1Cl (centres undefined)	.	28.2µM*	.	.	.
SMILES	Vif-A3G inh	VDR inhibitor	Vif-APOBEC3F blk	TrxR1 substrate	rTrxR1 inhibitor
OCc1cn(-c2ccccc2)nc1-c1ccco1	1.4%	-2.2%	-2.1%	19.9%	3.7%
N#Cc1nc(-c2ccc(OCc3ccc(Cl)cc3)cc2)oc1N1CCCCCC1	4.5%	117.3%	.	15.6%	16.9%
O=C(O)c1ccc(Nc2nc(-c3ccccc3)nc3ccccc23)cc1	-0.6%	79.4µM*	2.0%	-8.5%	-7.1%
O=C(Nc1cccc(Cl)c1)N1CCN2C(=O)c3ccccc3C12c1ccccc1 (centres undefined)	-11.9%	-13.6%	1.6%	5.9%[57.1 µM]	25.2%[57.1 µM]
Cc1nc(NCc2ccco2)[nH]c(=O)c1CCC(C)C	-1.8%	0.8%	-6.1%	-1.3%	-2.0%
[N-]=[N+]=Nc1ccc(C(=O)CSC[C@H](NC(=O)CC[C@H](N)C(=O)O)C(=O)NCC(=O)O)cc1	.	44.7µM*	.	-3.3%[57.1 µM]	?
S=C(Nc1ccc(N2CCOCC2)cc1)Nc1ccc2nc(-c3ccco3)c(-c3ccco3)nc2c1	-24.2%	-18.2%	?	-8.9%	2.51µM*
COc1ccc2c(c1)n([O-])c1c([n+]2=O)CCC1	0.8%	-19.5%	1.6%	36.6%	-0.2%
Cc1ccc2oc(/N=C(\N)NC(=O)C3CC3)nc2c1	?	2.1%	-4.0%	-3.0%	17.6%
Cc1nn(C)c(C(=O)Sc2cccc(Cl)c2)c1[N+](=O)[O-]	-1.4%	39.8µM*	-4.2%	-8.7%	2µM*
COc1ccc(S(=O)(=O)N(C(=O)C(C)C)c2ccc3oc(=O)sc3c2)cc1	-6.0%	79.4µM*	-4.0%	0.6%[57.1 µM]	0.6%[57.1 µM]
Cc1cc(O)c(C(C)C)cc1N=Cc1ccc(N(C)C)cc1	-24.1%	44.7µM*	-8.2%	?	?
CCOc1cc(CN2CCN(c3ccc(C(C)=O)cc3)CC2)ccc1OC	4.0%	-8.7%	-6.3%	1.6%	35.5µM*
CCCn1nc([N+](=O)[O-])c(C(C#N)c2nc3ccccc3s2)c(Cl)c1=O (centres undefined)	-1.9%	?	2.3%	0.0%	1.58µM*
COc1ccc(Cn2nnnc2C(c2ccccc2OC)N2CCC(C(N)=O)CC2)cc1 (centres undefined)	5.9%	6.8%	6.8%	6.7%[57.1 µM]	11.3%[57.1 µM]
CC(=O)/C=C1\C(=O)N(C)c2ccccc21	.	25.1µM*	.	20.0%[57.1 µM]	29.9µM*
CCCCN(C)C(=O)c1ccc2c(c1)N(Cc1cccc(F)c1)C(=O)c1ccccc1S2	-4.9%	7.1%	3.2%	-6.5%[57.1 µM]	4.0%[57.1 µM]
c1ccc(-c2nc(SCC3CCCCO3)n[nH]2)cc1 (centres undefined)	-5.0%	.	.	2.5%	10.2%
COc1ccc(NC(=O)/C(C#N)=C/c2ccc(Sc3nncn3C)c([N+](=O)[O-])c2)cc1	-22.5%	?	8.5%	6.5%	50.1µM*
COc1ccc(N2CCCC2)c(NC(=O)c2ccc([N+](=O)[O-])o2)c1	?	79.4µM*	?	14.4%[57.1 µM]	-61.3%
COc1ccccc1/C=C1\Cc2ccccc2C1=O	1.4%	-4.2%	4.1%	-8.4%	-0.7%
